Consider 22 compounds from PubChem BioAssay (EPA / NIEHS).

Records with an inconclusive call do not appear. Activity calls are given as the source filed them. The calls were made as follows, unless noted: active = hit-call score of the fitted dose curve at least 0.9, where 1 is the maximum; inconclusive = response in the unintended direction; inactive = score below 0.9.

Test [1] in a line: VALA_TUBHUV_Agonist_TubuleLength: VALA Sciences human Umbilical Vein Endothelial Tubule Formation (TUBHUV) Agonism Assay (AID 2284337). An outline of the steps: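 HUVEC co-cultured with fibroblasts (1:3) 3 days in 10 ng/ml VEGF, then 3 days with compound plus VEGF; 0.1 % DMSO neutral control. Fixed, nuclear and CD31 stained; tubule length by fluorescence imaging.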
Test [2] is described as follows: VALA_TUBIPS_Agonist_CellCount: Viability Assessment in the VALA Sciences human iPS-derived Endothelial Tubule Formation (TUBIPS) Agonism Assay (AID 2284338).
In another test the test system is SERPINA7 (gene 6906). The test can be described thus: CCTE_GLTED_hTBG: CCTE's human Thyroxine-binding Globulin (TBG) Inhibition Assay, Great Lakes Toxicology and Ecology Division (GLTED) Lab (AID 2284343).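 Also: active chemicals lower fluorescence versus DMSO baseline by displacing probe.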 An outline of the steps:
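hTBG + test chem, 2 h; ANSA probe displacement; fluorescence readout ex380/em475; DMSO = neg ctrl/baseline; cell-free.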

For test [3], the system named is SRY-box transcription factor 17 (SOX17) Protein Expression, Deisenroth Lab, SOX17 (gene 64321). The test can be described thus: CCTE_Deisenroth_DEVTOX-GLR_legacy_Sox17: (Legacy) CCTE's DevTox GLR-Endo Assay Evaluation of SRY-box transcription factor 17 (SOX17) Protein Expression, Deisenroth Lab (AID 2284341; active = hit-call score of the fitted dose curve at least 0.9, where 1 is the maximum; inactive = score below 0.9). The settings on record: actives raise or lower the signal. An outline of the steps:
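Percent SOX17-positive cells, scored by high-content imaging as mean intensity exceeding pluripotent-control median by 5x BMAD, divided by cell count. Human RUES2-GLR endoderm differentiation, 48 h, two exposures 24 h apart, 1 nM–200 uM; DMSO-referenced bidirectional fitting.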

Test [4] relates to SRY-box transcription factor 2 (SOX2) Protein Expression, Deisenroth Lab, SOX2 (gene 6657). Kind of test: CCTE_Deisenroth_DEVTOX-GLR_legacy_Sox2: (Legacy) CCTE's DevTox GLR-Endo Assay Evaluation of SRY-box transcription factor 2 (SOX2) Protein Expression, Deisenroth Lab (AID 2284346; active = hit-call score of the fitted dose curve at least 0.9, where 1 is the maximum; inactive = score below 0.9). An outline of the steps:
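RUES2-GLR human pluripotent cells seeded 24 h, then differentiated 48 h in defined media with two chemical doses 24 h apart (10-point, 1 nM–200 uM). Fixed, nuclear-stained, imaged; % Sox2+ cells (>5x BMAD over endoderm control median), DMSO-subtracted, fitted upward.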

For test [5], the system named is SRY-box transcription factor 17 (SOX17) Protein Expression, Deisenroth Lab, SOX17 (gene 64321). The test can be described thus: CCTE_Deisenroth_DEVTOX-GLR_Endo_SOX17: CCTE's DevTox GLR-Endo Assay Evaluation of SRY-box transcription factor 17 (SOX17) Protein Expression, Deisenroth Lab (AID 2284413; active = hit-call score of the fitted dose curve at least 0.9, where 1 is the maximum; inactive = score below 0.9). How it is done: CCTE_Deisenroth_DEVTOX-GLR_Endo assay is a cell-based, multiplex-readout assay that uses RUES2-GLR, a human pluripotent cell line, with measurements taken at 48 hours after chemical dosing in a 384-well microplateCCTE_Deisenroth_DEVTOX-GLR_Endo_SOX17 is 1 of 4 assay components calculated from the CCTE_Deisenroth_DEVTOX-GLR_Endo assay and it measures the percentage of cells in an endoderm state. Using a type of inducible fluorescent protein reporter, gain-of-signal activity can be used to understand changes in gene expression with fluorescent microscopy. The percentage of SOX17+ cells are determined by calculating the number of SOX17+ cells divided by the cell count. To generalize the intended target to other relatable targets, this assay component is annotated to the transcription factor intended target family, where the subfamily is SRY-related HMG-box.Data from the assay component CCTE_Deisenroth_DEVTOX-GLR_Endo_SOX17 was analyzed as 1 assay endpoint. The endpoint is the percent change in SOX17+ cell population relative to the 0.2% DMSO control in the CCTE_Deisenroth_DEVTOX-GLR_Endo assay. This assay endpoint can be referred to as a primary readout since this assay has produced multiple assay endpoints where this one serves as a measure of endoderm differentiation.
(§1) All assay protocols are aligned to the DevTox GLR-Endo assay workflow. Cells are seeded into 384-well microplates for 24 hours prior to initiating differentiation in defined media for a total duration of 48 hours. A total of two chemical exposures are administered in 24-hour intervals during the 48-hour differentiation period. At the assay termination point, cells are fixed and stained with a fluorescent dye demarcating the nucleus. High-content imaging is used to acquire brightfield and fluorescent channel images across 5 fields per well. Cell identification and mean biomarker fluorescence intensities are calculated with image analysis software to determine the total cell counts for viability assessment and the biomarker expression frequency for each lineage-dependent assay. A typical experimental design tests a 10-point concentration series (1 nM - 200 uM) for 28 compounds in single technical replicate. Assay plate controls include non-differentiated pluripotent cells (baseline control), lineage-specific differentiated cells (differentiation control), and DMSO solvent exposed differentiated cells (solvent control). Experiments typically comprise a minimum of four experimental replicates (n=4).

Test [6] concerns Brachyury (BRA) Protein Expression, TBXT (gene 6862). Kind of test: CCTE_Deisenroth_DEVTOX-GLR_Endo_BRA: CCTE's DevTox GLR-Endo Assay Evaluation of Brachyury (BRA) Protein Expression, Deisenroth Lab (AID 2284417; active = hit-call score of the fitted dose curve at least 0.9, where 1 is the maximum; inactive = score below 0.9). How it is done:
CCTE_Deisenroth_DEVTOX-GLR_Endo assay is a cell-based, multiplex-readout assay that uses RUES2-GLR, a human pluripotent cell line, with measurements taken at 48 hours after chemical dosing in a 384-well microplateCCTE_Deisenroth_DEVTOX-GLR_Endo_BRA is 1 of 4 assay components calculated from the CCTE_Deisenroth_DEVTOX-GLR_Endo assay and it measures the percentage of cells in an mesoderm state. Using a type of inducible fluorescent protein reporter, gain-of-signal activity can be used to understand changes in gene expression with fluorescent microscopy. The percentage of BRA+ cells are determined by calculating the number of BRA+ cells divided by the cell count. To generalize the intended target to other relatable targets, this assay component is annotated to the transcription factor intended target family, where the subfamily is T-box protein.Data from the assay component CCTE_Deisenroth_DEVTOX-GLR_Endo_BRA was analyzed as 1 assay endpoint. The endpoint is the percent BRA+ cell population minus the 0.2% DMSO control in the CCTE_Deisenroth_DEVTOX-GLR_Endo assay. Furthermore, this assay endpoint can be referred to as a secondary readout, because this assay has produced multiple assay endpoints where this one serves as a measure of mesoderm differentiation.
as §1

Test [7] is described as follows: CCTE_Deisenroth_DEVTOX-GLR_Endo_CellCount: Viability Assessment in CCTE's DevTox GLR-Endo Assay, Deisenroth Lab (AID 2284420; active = hit-call score of the fitted dose curve at least 0.9, where 1 is the maximum; inactive = score below 0.9). An outline of the steps:
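Nuclei counted by fluorescence microscopy as a surrogate for cell number, expressed as percent change relative to 0.2% DMSO control. Human RUES2-GLR cells, 48 h differentiation, dosed twice; 1 nM - 200 uM series.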

Test [8] can be described thus: CCTE_Mundy_HCI_iCellGluta_NOG_NeuronCount: CCTE's Neurite Outgrowth Assay in iCellGluta cells for Neuron Count, Mundy Lab (AID 2284340).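 Also: cells fixed about 48 h after compound addition.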 The essentials:
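Neuron count read by automated high-content imaging of Hoechst 33342 and betaIII-tubulin/Alexa Fluor-488 labelling in human iPSC glutamatergic neurons. Activity fitted relative to DMSO.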

Test [9] is described as follows: CCTE_Mundy_HCI_iCellGluta_NOG_NeuriteCount: CCTE's Neurite Outgrowth Assay in iCellGluta cells for Neurite Count, Mundy Lab (AID 2284342).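 Also: chemical exposure about 48 hours starting 2 hours after plating.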

On to `COC(=O)[C@H]1[C@H]2C[C@@H]3c4[nH]c5cc(OC)ccc5c4CCN3C[C@H]2C[C@@H](OC(=O)c2cc(OC)c(OC)c(OC)c2)[C@@H]1OC`, for which the compound was called inactive in test [1] and in test [2].

By AC50 is commonly meant the concentration at which the activity in the assay is half-maximal. Turning to `S=c1[nH]c2ccccc2s1`, the AC50 in the test with SERPINA7 (gene 6906) was 36.4 µM (active).

As for `CCCCCCCCCCCCCCOS(=O)(=O)O`, the AC50 with SERPINA7 (gene 6906) is 27.7 µM (active).

On to `Cc1cn([C@H]2C=C[C@@H](CO)O2)c(=O)[nH]c1=O`, for which the call in test [3], in test [4], in test [5], in test [6] and in [7] was inactive.

Consider `O=C1NC(=O)C(c2ccccc2)(c2ccccc2)N1`, for which the outcome in test [3], in [4], in [5] and in test [7] was inactive. The values for the AC50 (with SERPINA7 (gene 6906); in [6]) were 17.4 µM (active) and 100 µM (active), respectively.

In the case of `CCCCCCC(C=O)=Cc1ccccc1`, in the test with SERPINA7 (gene 6906), the half-maximal activity concentration (AC50) was 21.5 µM (active).

On to `OCC(O)CO`, for which the compound was classed as inactive in test [8] and in test [9].

Turning to `CCCCc1nc2cccnc2n1Cc1ccc(-c2ccccc2-c2nnn[nH]2)cc1`, the AC50 with SERPINA7 (gene 6906) is 33.7 µM (active).

For `Cc1cc(Cc2ccc(N)c(C)c2)ccc1N`, in the test on SERPINA7 (gene 6906), the AC50 was 24 µM (active).

`Cc1ccc(-c2cc(C(F)(F)F)nn2-c2ccc(S(N)(=O)=O)cc2)cc1`: the result in test [2] was inactive.

As for `O=C(Oc1ccccc1)c1cccc(C(=O)Oc2ccccc2)c1`, the concentration at half-maximal activity (AC50) in the test with SERPINA7 (gene 6906) is 9.91 µM (active).

Consider `O=C1c2c(O)cccc2Cc2cccc(O)c21`, for which, in the test with SERPINA7 (gene 6906), the half-maximal activity concentration (AC50) is 41.1 µM (active).

As for `O=Cc1ccccc1C=O`, in the test on SERPINA7 (gene 6906), the concentration at half-maximal activity (AC50) is 8.72 µM (active).

`Nc1nc(Cl)nc2c1ncn2[C@H]1C[C@H](O)[C@@H](CO)O1`: the results for the AC50 in test [1] and in test [2] were 15.2 µM (active) and 0.23 µM (active), respectively.

Regarding `O=C(O)c1cccnc1`, the result in test [3], in test [4], in [5], in test [6] and in test [7] was inactive.

In the case of `CCC(C)N(C)C(=O)c1cc2ccccc2c(-c2ccccc2Cl)n1` (stereo unspecified), the half-maximal activity concentration (AC50) with SERPINA7 (gene 6906) is 38.1 µM (active).

In the case of `O=C1OC(c2ccc(O)cc2)(c2ccc(O)cc2)c2ccccc21`, the result in test [2] was inactive. Moreover, in the test on SERPINA7 (gene 6906), the half-maximal activity concentration (AC50) is 3.3 µM (active).

In the case of `O=C(O)c1[nH]n(-c2ccc(S(=O)(=O)O)cc2)c(=O)c1N=Nc1ccc(S(=O)(=O)O)cc1`, the AC50 with SERPINA7 (gene 6906) was 27.1 µM (active).

For `Cc1c(C)c2c(c(C)c1O)CCC(C)(COc1ccc(CC3SC(=O)NC3=O)cc1)O2` (stereo unspecified), the AC50 in the test with SERPINA7 (gene 6906) is 8.3 µM (active).

For the compound `CC(=O)CC(c1ccccc1)c1c(O)c2ccccc2oc1=O` (stereo unspecified), the result in test [3], in [9], in [4] and in test [7] was inactive. Also, the AC50 in the test on SERPINA7 (gene 6906) is 37.9 µM (active); in test [5] it was 100 µM (active); in test [6], 1.45e-06 µM (active).

Regarding `Cc1ccc(C(C)(C)C)c(O)c1`, the AC50 in the test on SERPINA7 (gene 6906) was 26.7 µM (active).

In the case of `CCCCC(CC)COP(=O)(OCC(CC)CCCC)OCC(CC)CCCC` (stereo unspecified), in test [1], the result was inactive. The AC50 in test [2] was 0.00227 µM (active).
